Several values for one entry are separate records, joined by “and”; a condition that tells them apart may be missing. Equal values may be shown once. Results filed as inconclusive are left out. Values without a mark were called inactive. Activity calls are given as the source filed them. Unless noted, the call rests on the fitted dose curve; in most records, active means well fitted curve in the direction sought with a large enough effect; inconclusive means small, poorly fitted or top-dose-only effect, or another doubt; inactive means no such curve, though single readings can be large; an effect the other way counts as inactive or inconclusive.

From PubChem BioAssay (NCATS) come the findings set out here.

Test [1] concerns the target Cellular tumor antigen p53 (Homo sapiens) (UniProt P04637). Put plainly: Primary qHTS for small molecule compounds that upregulate eGFP-tagged delta133p53alpha (in N-terminal) cells. (AID 2060322). Further: nearly all actives have a fitted effect of over 75% in size. Further: potency means the concentration at half of the fitted maximal effect.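 On activation: cells pre-induced with doxycycline then dosed without doxycycline; series mostly up to about 56 µM; 0% = DMSO vehicle and 100% = reference activator.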 The following applies: NCI-H358 eGFP-delta133p53alpha fluorescence, 24 h; activation: active compounds read high. The method, boiled down:
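NCI-H358 cells pre-induced 24 h with 10 ng/ml doxycycline for eGFP-delta133p53alpha, plated dox-free and exposed 24 h at 37C to titrated compounds. Fixed, Hoechst-stained; gated GFP peak intensity by laser scanning cytometry, normalized to DMSO (0%) and 57.5 uM 5-azacytidine (100%).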
(In general: qHTS replaces the single test concentration by a dilution series.)

The target of test [2] is Aldehyde dehydrogenase, mitochondrial (Homo sapiens) (UniProt P05091). As to the kind of experiment: qHTS for Inhibitors of the Aldehyde Dehydrogenase Family (ALDH2) Confirmatory screens (AID 2061303; active means well fitted inhibition curve with a large enough effect; title and protocol of this record describe different tests; further: on the % scale 0 is the no-effect control and ±100 the full control effect; nearly all actives have a fitted effect of over 45% in size).
Test [3] can be described thus: qHTS for Inhibitors of the Aldehyde Dehydrogenase Family (ALDH1A2, ALDH1A3, ALDH2, ALDH3A1) (AID 2061307). Further: on the % scale 0 is the no-effect control and ±100 the full control effect; nearly all actives have a fitted effect of over 50% in size.
Test [4] concerns the target Aldehyde dehydrogenase, mitochondrial (Homo sapiens) (UniProt P05091). As to the kind of experiment: qHTS for Inhibitors of the Aldehyde Dehydrogenase Family (ALDH2) Primary screen (AID 2061308). Further: nearly all actives have a fitted effect of over 55% in size. Further: potency means the concentration at half of the fitted maximal effect.
The target of test [5] is Retinaldehyde dehydrogenase 3 (Homo sapiens) (UniProt P47895). As to the kind of experiment: qHTS for Inhibitors of the Aldehyde Dehydrogenase Family (ALDH1A3) Confirmatory screens (AID 2061311). Further: nearly all actives have a fitted effect of over 60% in size. Further: potency means the concentration at half of the fitted maximal effect.
Test [6] shares this target. Put plainly: qHTS for Inhibitors of the Aldehyde Dehydrogenase Family (ALDH1A3) Validation screen (AID 2061312). Further: nearly all actives have a fitted effect of over 45% in size. Further: potency means the concentration at half of the fitted maximal effect.
Test [7] has as its target Retinal dehydrogenase 2 (Homo sapiens) (UniProt O94788). As to the kind of experiment: qHTS for Inhibitors of the Aldehyde Dehydrogenase Family (ALDH1A2) Confirmation screens (AID 2061314). Further: nearly all actives have a fitted effect of over 65% in size.
Test [8] has as its target Retinaldehyde dehydrogenase 3 (Homo sapiens) (UniProt P47895). Put plainly: qHTS for Inhibitors of the Aldehyde Dehydrogenase Family (ALDH1A3) Primary screen (AID 2061315).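 Further: plate controls were DMSO vehicle for no effect and reference inhibitor for full effect.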
Test [9] concerns the target Aldehyde dehydrogenase 1A1 (Homo sapiens) (UniProt P00352). Put plainly: qHTS for Inhibitors of the Aldehyde Dehydrogenase Family (ALDH1A1) Confirmatory screens (AID 2061316). Further: nearly all actives have a fitted effect of over 65% in size.
Test [10] is described as follows: BET inhibitor-based combinations targeting novel dependencies in MECOM-rearranged (r) AML: SET-2 cell line (AID 2202231). Further: nearly all actives have a fitted effect of over 35% in size. Further: potency means the concentration at half of the fitted maximal effect.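 On viability: plate controls were DMSO treated cells for no effect and wells without cells for full effect.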 The following applies: SET-2 AML cells viability, CellTiter-Glo luminescence, 48 h; viability: active compounds read low, concentration not given here. The method, boiled down: (§1)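 Each compound was tested at eleven concentrations on cells seeded at 500/well. After two days' incubation, ATP-based luminescence reported viability; responses relative to DMSO and blank wells yielded AUC and cell-line-centred Z-AUC.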
A general note: In ATP-based viability assays light output follows the ATP content of the culture.

Test [11] is described as follows: BET inhibitor-based combinations targeting novel dependencies in MECOM-rearranged (r) AML: OCI-AML3 cell line (AID 2202232). Further: nearly all actives have a fitted effect of over 35% in size. Further: potency means the concentration at half of the fitted maximal effect. Particulars: Potency: OCI-AML3 viability. The method, boiled down: as §1
Test [12] can be described thus: BET inhibitor-based combinations targeting novel dependencies in MECOM-rearranged (r) AML: HNT-34 cell line (AID 2202234). Further: nearly all actives have a fitted effect of over 35% in size. Further: potency means the concentration at half of the fitted maximal effect. The method, boiled down: (§2)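 First, 500 cells per well were seeded; next, drugs were pinned as 11-point doses; then plates sat 48 hr in the incubator; finally CellTiter-Glo was added and luminescence read, with AUC and Z-AUC computed.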
A short description of test [13]: BET inhibitor-based combinations targeting novel dependencies in MECOM-rearranged (r) AML: UCSD-AML1 cell line (AID 2202235). Further: nearly all actives have a fitted effect of over 40% in size. Further: potency means the concentration at half of the fitted maximal effect. The method, boiled down: as §2
Test [14] is described as follows: BET inhibitor-based combinations targeting novel dependencies in MECOM-rearranged (r) AML: AML-194 cell line (AID 2202237; further: nearly all actives have a fitted effect of over 40% in size; further: potency means the concentration at half of the fitted maximal effect). The method, boiled down: as §1
Test [15] deals with Aldehyde dehydrogenase, mitochondrial (Homo sapiens) (UniProt P05091). Put plainly: qHTS for Inhibitors of the Aldehyde Dehydrogenase Family (ALDH2) Validation screens (AID 2061302; active means well fitted inhibition curve with a large enough effect; title and protocol of this record describe different tests;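 further: plate controls were DMSO vehicle for no effect and maximal DPI positive control response for full effect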).
A short description of test [16]: BET inhibitor-based combinations targeting novel dependencies in MECOM-rearranged (r) AML: MV-4-11 cell line (AID 2202233). Further: nearly all actives have a fitted effect of over 45% in size. Further: potency means the concentration at half of the fitted maximal effect. The method, boiled down:
as §2

Test [17] can be described thus: BET inhibitor-based combinations targeting novel dependencies in MECOM-rearranged (r) AML: AML-191 cell line (AID 2202236; further: potency means the concentration at half of the fitted maximal effect; nearly all actives have a fitted effect of over 35% in size). The method, boiled down: as §1

Chain of Cellular tumor antigen p53 (Homo sapiens) (P04637 whole entry, looked up): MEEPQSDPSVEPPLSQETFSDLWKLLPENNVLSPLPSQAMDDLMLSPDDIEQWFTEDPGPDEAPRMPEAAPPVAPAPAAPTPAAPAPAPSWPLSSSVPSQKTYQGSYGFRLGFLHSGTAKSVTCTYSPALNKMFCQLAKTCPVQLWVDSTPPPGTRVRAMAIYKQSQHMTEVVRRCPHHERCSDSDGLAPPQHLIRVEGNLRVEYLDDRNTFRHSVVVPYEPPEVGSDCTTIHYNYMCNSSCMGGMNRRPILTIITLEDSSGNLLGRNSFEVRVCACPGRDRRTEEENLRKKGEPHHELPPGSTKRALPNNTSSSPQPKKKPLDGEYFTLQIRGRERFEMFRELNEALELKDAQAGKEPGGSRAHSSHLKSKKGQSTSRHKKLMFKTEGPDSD

For the molecule `NC(N)=NCCC[C@H](NC(=O)c1sccc1NS(=O)(=O)c1cccc2nsnc12)C(=O)O`, the activation in [1] is -11.5%. Moreover, the Potency result in test [2], in [3], in test [4], in test [5], in test [6] and in test [7] was “inactive” each time. Moreover, the Potency entry in [8] and in [9] was “inactive” throughout.

As for `CCCCC1CCN(CCCN2C(=O)CCc3ccccc32)CC1`, the activation in test [1] was -5.25%. The Potency entry in [2], in test [3], in test [4], in test [5], in test [6] and in test [7] was “inactive” in each case. In addition, the Potency result in test [8] and in [9] was “inactive” in each case.

Consider `O=c1[nH]c2cccc(N3CCN(Cc4ccc(-c5ccccc5)cc4)CC3)c2o1`, for which the activation in test [1] is -3.82%. The Potency entry in test [2], in test [3], in test [4], in test [5], in test [6] and in [7] was “inactive” throughout. The Potency result in [8] and in test [9] was “inactive” each time.

As for `NCc1ccc(OCCCc2sc(-c3ccc4c(c3)/C(=N/Nc3nc5ccccc5s3)CCC4)nc2C(=O)O)cc1`, in test [1], the activation was 7.64%. Besides, the Potency result in test [2], in [3], in test [7], in [11] and in test [14] was “inactive” in each case. The Potency in test [4] was 31.6 µM (active); in test [5], 14.2 µM (active); in test [6], 7.08 µM (active); in test [10], 0.332 µM (active); in test [12] it was 0.166 µM (active); in test [13], 0.209 µM (active).

Regarding `Fc1ccc([C@@H]2CCNC[C@H]2COc2ccc3c(c2)OCO3)cc1`, the activation in [1] is 28.5% and -0.566% and 41.3%. Moreover, the Potency entry in [15] and in test [6] was “inactive” in each case.

Take `OCCN1CCN(CCCN2c3ccccc3Sc3ccc(C(F)(F)F)cc32)CC1`: the activation in test [1] was 21.2% and 6.21% and -4.78%. The Potency result in test [15] and in [13] was “inactive” throughout. Moreover, the Potency was 20.9 µM (active) in [10]; 18.6 µM (active) in test [11]; 18.6 µM (active) in [16]; 18.6 µM (active) in test [12]; 29.5 µM (active) in [17].

`C#CC(=O)N(c1ccc(OC)cc1OC)C(C(=O)NCC(=O)OCC)c1cccs1` (stereo not given): the Potency in [1] is 7.57 µM (active). In addition, the Potency result in test [2] and in [3] was “inactive” in each case.

Take `COc1cc2c3c(cc4ccccc4c3c1O)NC2=O`: the activation in test [1] was -8.93%. For the same molecule, the Potency result in test [2], in [3] and in test [4] was “inactive” in each case. Further, the Potency in test [5] is 14.2 µM (active).

Regarding `O=C(Nc1cc(C(F)(F)F)cc(C(F)(F)F)c1)c1cnc(Cl)nc1C(F)(F)F`, in [1], the Potency is 30.1 µM (active). In addition, the Potency result in [2], in test [3], in test [4], in test [5], in [6] and in test [7] was “inactive” in each case. Further, the Potency entry in [8] and in [9] was “inactive” throughout.

As to `NC(=O)[C@H]1CCS[C@@H]2C[C@]3(CCCN3C(=O)Cc3ccc(NC(=O)COc4ccc(Cl)cc4Cl)cc3)C(=O)N12`, the activation in test [1] was 19%. For the same molecule, the Potency result in test [2], in test [3], in test [4], in test [5], in test [6] and in test [7] was “inactive” throughout. Moreover, the Potency entry in [8] and in [9] was “inactive” throughout. Also, the Potency was 14.8 µM (active) in [10]; 9.34 µM (active) in test [11]; 7.42 µM (active) in [16]; 7.42 µM (active) in test [13]; 5.25 µM (active) in test [17]; 6.61 µM (active) in test [14].

As for `OC(CN1CCC(Cc2ccc(F)cc2)CC1)c1ccc(Cl)cc1` (stereo not given), the activation in [1] is 5.08% and 40.7%. In addition, the Potency result in test [15] and in test [6] was “inactive” throughout.

For `C=C(C)C1CC=C(C(=O)O)CC1` (stereo not given), the activation in [1] is -6.28%. Besides, the Potency result in test [15] and in [6] was “inactive” throughout.

`NC(=NCc1ccccc1)NC(=O)c1nc(Cl)c(N)nc1N`: the activation in [1] was 0.24% and 2.72%. Besides, the Potency entry in test [15], in test [6] and in test [13] was “inactive” in each case. Further, the Potency in test [16] was 5.25 µM (active); in test [12], 14.8 µM (active); in test [17], 20.9 µM (active); in [14], 23.5 µM (active).

As to `NC(Cc1c[nH]c2ccccc12)C(=O)NC(CCC(=O)O)C(=O)O` (stereo not given), in [1], the activation is -0.955%. Besides, the Potency result in [2], in test [3], in test [4], in test [5], in [6] and in test [7] was “inactive” each time. For the same molecule, the Potency entry in test [8] and in [9] was “inactive” in each case.

In the case of `O=C(Nc1nc2ccccc2n1CCN1CCOCC1)c1cccc([N+](=O)[O-])c1`, the activation in test [1] is 5.07% and -24.4%. The Potency entry in test [15] and in test [12] was “inactive” throughout. For the same molecule, the viability (as a rule, a read-out of living cells in per cent, often relative to untreated cells) in test [10] is 112%.

As for `CSc1ccc(C(=O)c2[nH]c(=O)[nH]c2C)cc1`, the activation in test [1] is -17.5% and -26.2%. Also, the Potency entry in test [15] and in test [6] was “inactive” throughout.

As to `COC(=O)[C@@]1(c2ccc(C)cc2)C[C@H]1CN1CCC(O)(c2ccccc2)CC1`, in test [1], the activation was 0.477%. Further, the Potency entry in test [2], in test [3], in test [4], in [5], in test [6] and in test [7] was “inactive” in each case. Also, the Potency entry in test [8] and in test [9] was “inactive” each time.

On to `CN(C)S(=O)(=O)c1ccc2c(c1)/C(=C/c1cc3c([nH]1)CCCC3)C(=O)N2`, for which the Potency in [1] was 6.75 µM (active). Moreover, the Potency entry in test [15] and in [6] was “inactive” each time.

For `COc1ccccc1OCC(O)CN1CCN(CC(=O)Nc2c(C)cccc2C)CC1` (stereo not given), in [1], the activation is -19.2% and 6.83% and -14.1%. Also, the Potency entry in test [15], in test [16], in [12] and in test [14] was “inactive” throughout. Also, the viability in [10] is 110%.

In the case of `CCN(CC)CCNC(=O)c1ccc(NC(C)=O)cc1`, in test [1], the activation is 18.6% and -9.2%. The Potency result in test [15] and in [6] was “inactive” throughout.

Take `N#Cc1ccc(C(=O)N2CCC3(CC2)N=C(N)c2c(F)ccc(F)c2N3)cn1`: in test [1], the activation is 6.21%. Further, the Potency entry in [2], in [3], in test [4], in test [5], in [6] and in test [7] was “inactive” throughout. The Potency entry in test [8] and in [9] was “inactive” in each case.

As for `Brc1c(Br)c(Br)c2[nH]cnc2c1Br`, in test [1], the activation was -55.8%. Besides, the Potency result in test [15] and in test [6] was “inactive” throughout.
